From PubChem BioAssay AID720504 (National Center for Advancing Translational Sciences (NCATS), 2013)
Out of some 360,000 compounds screened, about 10,000 (2.8%) were called active. Roughly 4% stayed inconclusive and do not appear here. The call rests on the fitted dose curve; in most records, active means well fitted inhibition curve with a large enough effect; inconclusive means small, poorly fitted or top-dose-only effect; inactive means flat fitted curve, though single readings scatter. The sample as a whole holds a higher share of actives than the screen did. Where a structure was tested more than once in an assay, its records may differ in their call.

target: Serine/threonine-protein kinase PLK1 (Homo sapiens) (UniProt P53350); assay: qHTS for Inhibitors of PLK1-PDB (polo-like kinase 1 - polo-box domain): Primary Screen; conditions: Plk1 PBD binding of FITC phosphopeptide, fluorescence polarization; further: nearly all actives have a fitted effect of over 65% in size; on max response, negative = inhibition: series mostly up to about 57 µM
Text: The polo-like kinase 1 (Plk1) is a member of a conserved subfamily of serine / threonine protein kinases that plays a pivotal roles in cell proliferation. It has a C-terminal non-catalytic region called the polo-box domain (PBD) that plays a crucial role in the subcellular localization of the Plk1. […] Furthermore, depletion of the overexpressed Plk1 by RNAi efficiently induces apoptotic cell death in cancer and reduces tumor growth in mouse xenograft models. Thus, targeting Plk1 is an appealing strategy for anti-cancer therapy. Therefore, this project aimed to screen the Molecular Libraries Small Molecule Repository (MLSMR) using a novel approach to find inhibitors that target the Plk1 PBD instead of the conventional N-terminal catalytic domain. This project employed a fluorescence polarization (FP) assay using a FITC-conjugated phospho-9-mer (p-9-mer) peptide and purified human Plk1 PBD protein. The identified small molecule inhibitors of Plk1 PBD can then further be developed into useful tools for biomedical and clinical research that complements or replaces current relevant disease therapy. NIH Chemical Genomics Center [NCGC] NIH Molecular Libraries Probe Centers Network [MLPCN] MLPCN Grant: MH100728 Assay Submitter (PI): Kyung Lee, NCI
Four microliter of 25 nM FITC-p-9-mer + 60 nM Plk1 PBD in buffer solution (final concentrations 25 nM and 60 nM respectively) or 4 uL of 25 nM FITC-p-9-mer (final concentration 25 nM) in buffer will be dispensed into a 1,536 Greiner medium-binding black solid plate. Small molecules at final concentrations of 18 nM to 57 uM and positive control phospho-9-mer (sequence: Ac-PPLHSpTAI-NH2) at final concentrations 26 nM to 57 uM and phospho-13-mer (sequence: Ac-[…]pTAI-NH2) at final concentrations of 1 nM to 2.3 uM will be pin-transferred (23 nL) to the plate via a Kalypsys pin-tool robotics equipped with a 1,536-pin array. The reaction plate will be centrifuged for 1 min at 1000 rpm and incubated at room temperature for 10 min. The FITC fluorescence signals will be read using the PerkinElmer ViewLux plate reader at 480 / 20 nm excitation and 540 / 20 nm S and P polarization emission wavelengths. Reagent bottles will be kept submerged into 4 °C recirculating chiller bath and all liquid lines will be covered with aluminum foil to minimize degradation. Library plates will be screened starting from the lowest to the highest concentrations to minimize compound carryover. Vehicle only plates, with DMSO being pin-transferred instead of compound solutions, will be included regularly throughout the screen to record any systematic shifts in assay signal.
On the % scale 0 is the no-effect control and ±100 the full control effect; potency means the concentration at half of the fitted maximal effect.

Chain of Serine/threonine-protein kinase PLK1 (Homo sapiens) (P53350 whole entry, looked up, the tested form may be a part): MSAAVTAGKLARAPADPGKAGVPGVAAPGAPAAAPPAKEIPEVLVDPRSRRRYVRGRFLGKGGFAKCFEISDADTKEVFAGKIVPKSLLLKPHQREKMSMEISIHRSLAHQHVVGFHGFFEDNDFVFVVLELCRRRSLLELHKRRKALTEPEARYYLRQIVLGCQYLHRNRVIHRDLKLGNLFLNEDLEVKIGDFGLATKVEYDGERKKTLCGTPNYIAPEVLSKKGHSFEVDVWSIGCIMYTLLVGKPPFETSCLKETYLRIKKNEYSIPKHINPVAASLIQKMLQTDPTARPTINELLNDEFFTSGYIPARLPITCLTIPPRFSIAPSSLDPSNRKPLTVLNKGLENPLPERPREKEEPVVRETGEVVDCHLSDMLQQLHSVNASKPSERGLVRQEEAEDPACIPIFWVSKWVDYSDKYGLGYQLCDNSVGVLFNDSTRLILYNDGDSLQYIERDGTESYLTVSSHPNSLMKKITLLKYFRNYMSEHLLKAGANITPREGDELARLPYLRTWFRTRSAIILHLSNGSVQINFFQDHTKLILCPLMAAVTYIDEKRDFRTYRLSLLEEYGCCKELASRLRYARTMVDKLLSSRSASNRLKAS

SMILES	max response, negative = inhibition	Potency
Cc1ccc(NC(=O)O/N=C/c2cccc([N+](=O)[O-])c2)cc1	-16.5% (inactive)	–
O=C(CC[C@H]1O[C@@H](n2ccc(=O)[nH]c2=O)[C@H](O)[C@@H]1O)N[C@H](Cc1ccccc1)C(=O)NCCCN1CCCC1=O	-13.5% (inactive)	–
O=C(CSC1=NCCS1)Nc1nc(-c2ccccc2)cs1	-11.4% (inactive)	–
Clc1ccc2c(c1)C1=C(C(c3ccncc3)O2)C(c2ccc(Br)cc2)n2ncnc2N1 (stereo unspecified)	-0.898% (inactive)	–
CCOC(=O)CNC(=O)c1nn(-c2cccc(OC)c2)c(=O)c2ccccc12	-5.49% (inactive)	–
CC1(Cc2ccccc2C#N)C(=O)Nc2ccc(-c3ccc4[nH]ccc4c3)cc21 (stereo unspecified)	2.71% (inactive)	–
CCc1ccc(/C=N/NC(=O)c2ccc(OC3CCCC3)cc2)s1	–	11.9 µM (active)
CCOc1ccc(NS(=O)(=O)c2ccc(C)c(C(N)=O)c2)cc1	1.44% (inactive)	–
Cc1cc(C)c2nc(-c3cccnc3)cc(C(=O)Nc3ccc(S(=O)(=O)Nc4onc(C)c4C)cc3)c2c1	–	42.3 µM (active)
CCN(CC)C(=O)C1=C(C)N(Cc2ccccc2)C(=O)C(CC(=O)NC(c2ccccc2)c2ccccc2)C1 (stereo unspecified)	-7.71% (inactive)	–
C[C@@H]1CN([C@@H](C)CO)C(=O)c2c(c3ccccc3n2C)-c2ccccc2CO[C@H]1CN(C)C(=O)C1CC1	-5.93% (inactive)	–
CC1=C(C(=O)N2CCOCC2)CC(CC(=O)NCc2ccco2)C(=O)N1Cc1ccc(F)cc1 (stereo unspecified)	-9% (inactive)	–
COc1ccc(OCC(=O)NNC(=O)C2CCC2)cc1	3.29% (inactive)	–
Oc1c(C(c2ccccn2)N2CCOCC2)ccc2cccnc12 (stereo unspecified)	–	9.47 µM (active)
O=C(COc1ccc(S(=O)(=O)Nc2cccc(C(F)(F)F)c2)cc1)N1CCOCC1	-3.59% (inactive)	–
O=C(COc1ccccc1)Nc1ccc(C(=O)N2CCCC2)cc1	-9.45% (inactive)	–
CCC(=O)Nc1ccc(Nc2nc(Cl)nc(Nc3ccc(NC(=O)CC)cc3)n2)cc1	-16.7% (inactive)	–
Cn1sc(=O)c2cc(S(=O)(=O)NC3CC3)ccc21	–	2.12 µM (active)
Cc1ccc(-c2nc3ccc(Cl)cn3c2Cc2ccccc2)cc1	-1.46% (inactive)	–
Cc1nn2c(c1-c1ccccc1)N=C(c1ccco1)CC2c1ccccc1 (stereo unspecified)	2.38% (inactive)	42.3 µM (active)
O=C(c1ccc(F)cc1)n1c(=S)nc2ccccn21	–	26.7 µM (active)
O=C(NC(c1ccc(Cl)cc1)c1cnccn1)C1CCN(Cc2ccc(Cl)cc2)CC1 (stereo unspecified)	2.32% (inactive)	–

SMILES	max response, negative = inhibition	Potency
O=C(NNC(=S)Nc1ccccc1)c1cccc(S(=O)(=O)N2CCOCC2)c1	2.12% (inactive)	–
CCO/C=C1\C(=O)N(c2ccc(OCC)cc2)C(=O)c2ccccc21	–	13.4 µM (active)
Cc1ccc(S(=O)(=O)CC(=O)Nc2sc(C)c(C)c2C(N)=O)cc1	-9.45% (inactive)	–
O=[N+]([O-])c1cccc(C=NN=Cc2ccccc2O)c1	-3.02% (inactive)	–
CCc1ccc([C@@H]2CC(=O)[C@@H]3CN(S(=O)(=O)c4ccc(C)cc4)[C@H](c4ccc(Cl)cc4)C[C@@H]3N2S(=O)(=O)c2ccc(C)cc2)cc1	3.16% (inactive)	–
Cc1ccc(S(=O)(=O)N2[C@@H](c3ccccc3F)C(C(=O)O)=CC[C@H]2c2ccc(Cl)cc2)cc1	-15.9% (inactive)	–
CC(=O)c1cccc(-c2cnc3c(NC=O)cc(-c4cccc(C(=O)N(C)C)c4)cn23)c1	-7.52% (inactive)	–
CCOc1ccc(N2C(=O)CSC2=NC#N)cc1	-14.5% (inactive)	–
COc1ccc(NC(=O)C2Cc3c(-c4cccc(NC(C)=O)c4)ccnc3O2)cc1OC (stereo unspecified)	-15.4% (inactive)	–
CCCCNC(=O)OC1CC2CC1[C@H]1CCCCN1C2=O (stereo partly specified)	-1.73% (inactive)	–
CCOC(=O)C1CCCN(C(=O)c2cc(-c3cccs3)oc2C)CC1 (stereo unspecified)	-3.67% (inactive)	–
O=C(CCc1ccccc1)NNc1ccc(F)cc1	-17.7% (inactive)	–
Cn1c(=O)[nH]c(=O)c2c1nc(N(CCO)Cc1ccccc1)n2Cc1ccccc1Cl	-7.01% (inactive)	–
CCCC(=O)N1CCC1(C)C(=O)NCc1ccc(C(C)C)cc1 (stereo unspecified)	-11.6% (inactive)	–
CC(=O)Oc1ccc(Cn2c(C)c(C(=O)NCc3ccc(C#N)cc3)sc2=O)cc1	-2.92% (inactive)	–
Cc1ccc(-c2nc3c(C)cc(Br)cn3c2Cc2ccccc2)cc1	-13.2% (inactive)	–
CC1=C(C(=O)N(C)C)CC(CC(=O)NCCc2ccccn2)C(=O)N1CCC1=CCCCC1 (stereo unspecified)	-5.19% (inactive)	–
Cc1ccc(CC2(C)C(=O)Nc3ccc(OC(F)(F)F)cc32)cc1 (stereo unspecified)	0.395% (inactive)	–
COc1ccccc1-c1cc2nc(NCc3cccc(Cl)c3)ccn2n1	-9.83% (inactive)	–
CCCCC[C@H](C)N1C[C@@H](COCc2ccccc2)Oc2cc(N3CCC[C@@H]3CO)ccc2S1(=O)=O	-6.61% (inactive)	–
O=S1(=O)CC(N2CCSCC2)CN1Cc1cn(Cc2cccc(Cl)c2)nn1 (stereo unspecified)	1.2% (inactive)	–
CCOC(=O)c1sc(=S)n(-c2cccc(OC)c2)c1N	–	14.1 µM (active)

SMILES	max response, negative = inhibition	Potency
O=C(c1ccc(S(=O)(=O)c2ccccc2)cc1)N1CCCCCC1	-6.16% (inactive)	–
CCCNC(=O)C1(C)CCN(C(=O)c2ccc(F)cc2Cl)C1 (stereo unspecified)	-7.53% (inactive)	–
c1ccc(CSc2nnc(-c3ccco3)c(-c3ccco3)n2)cc1	–	11.2 µM (active)
CCCCN1CC(N2CCN(Cc3cccc(C)c3)CC2)CS1(=O)=O (stereo unspecified)	-2.99% (inactive)	–
CC(C)[C@H](NC(=O)c1ccccc1F)C(=O)Nc1cccc(S(=O)(=O)N2CCOCC2)c1	2.03% (inactive)	–
CCc1nnc(NS(=O)(=O)c2ccc(NC(=O)c3cccc(OC(F)(F)C(F)F)c3)cc2)s1	-23.6% (inactive)	–
CC(C)(C)OC(=O)N1CCN(C(=O)c2[nH]c(C(F)(F)F)nc2-c2ccccc2)CC1	1.58% (inactive)	–
O=C(CSc1nnnn1C1CCCC1)N1CCCCC1	-1.23% (inactive)	–
COC(=O)c1c(C)[nH]c(C)c1-c1ccc([N+](=O)[O-])cc1	-17.8% (inactive)	–
Fc1ccc(COc2cccc(-c3n[nH]c(=S)o3)c2)cc1	–	6.7 µM (active)
COCOCCn1cc(CN2CCS(=O)(=O)N(Cc3ccc(-c4cccc(N(C)C)c4)cc3)C(CC(C)C)C2=O)nn1 (stereo unspecified)	-14.2% (inactive)	–
COc1cccc(CNC(=O)CN(C)S(=O)(=O)c2ccc3c(c2)c(=O)n(C)c(=O)n3C)c1	-6.18% (inactive)	–
CCCc1nc2c3ccccc3ccn2c1Cc1ccccc1C(F)(F)F	-6.42% (inactive)	–
CCc1nnc(NS(=O)(=O)c2ccc(NC(=S)NC(=O)c3cccs3)cc2)s1	–	18.9 µM (active)
COc1ccc(NC(=O)N(C)C[C@H]2Oc3ncc(C#C[C@@H](C)O)cc3C(=O)N([C@H](C)CO)C[C@H]2C)cc1	-0.325% (inactive)	–
O=C(O)C1CCCN1c1nc(Cl)ccc1[N+](=O)[O-] (stereo unspecified)	-5.29% (inactive)	–
COc1ccc(C(=O)C2CCCN(C(=O)c3ccc(OC)o3)C2)c(C)c1 (stereo unspecified)	-27.3% (inactive)	–
COc1ccc(-c2csc(Nc3cccc(C)n3)n2)cc1OC	8.19% (inactive)	–
O=C(NNC(=O)c1ccccc1[N+](=O)[O-])Nc1ccccc1C(F)(F)F	-9.97% (inactive)	–
CCOc1ccc(-n2c(N)c(C(=O)NCC3CCCO3)sc2=S)cc1 (stereo unspecified)	–	23.8 µM (active)
CCN(C(=O)COC(=O)c1sccc1C)c1c(N)n(Cc2ccccc2)c(=O)[nH]c1=O	-3.78% (inactive)	–
COCC1CCCCN1C(=O)c1cc(COc2ccc(C)c(C)c2)on1 (stereo unspecified)	3.28% (inactive)	–

SMILES	max response, negative = inhibition	Potency
CCOC(=O)C1CCCN(C(=O)c2ccc(N(C)C)cc2)CC1 (stereo unspecified)	-4.5% (inactive)	–
O=C(NCc1ccccc1)c1ccc(S(=O)(=O)Nc2cccc(C(F)(F)F)c2)cc1	-14.9% (inactive)	–
NC(CSC(c1ccccc1)(c1ccccc1)c1ccc(-c2ccccc2)cc1)C(=O)O (stereo unspecified)	-12.6% (inactive)	–
CC(CNC(=O)c1ccc(Br)o1)NC(=O)c1ccc(Br)o1 (stereo unspecified)	–	2.99 µM (active)
O=C(c1cccs1)N1CCN(Cc2ccc3c(c2)OCO3)CC1	-0.579% (inactive)	–
Cc1c(NC(=O)CSc2cccc3cccnc23)c(=O)n(-c2ccccc2)n1C	–	16.8 µM (active)
COc1ccc2cc(C3=CC(=O)C[C@H](c4ccc5c(c4)OCO5)C3)ccc2c1	4.54% (inactive)	–
Cc1c(C(=O)c2cccc([N+](=O)[O-])c2)c2ccccn2c1CCC#N	-8.17% (inactive)	–
COc1ccc(C(=O)N2CCCC(C(=O)c3ccccc3OC)C2)cc1OC (stereo unspecified)	-20.4% (inactive)	–
CCCN1CCN(CCCNC(=O)CN2C(=O)COc3ccccc32)CC1	-2.49% (inactive)	–
CCNC(=O)c1cc2c(c(-c3cccc(-c4cncnc4)c3)n1)[C@H](CCO)N(C(C)=O)C2	-4.29% (inactive)	–
N#Cc1ccc(OCC(=O)Nc2nc(-c3ccccn3)cs2)cc1	–	8.44 µM (active)
Nc1ccc(C(=O)N2CCN(S(=O)(=O)c3ccc(Cl)cc3)CC2)cc1[N+](=O)[O-]	-9.21% (inactive)	–
CCOc1cc(C(=S)N2CCOCC2)ccc1O	–	7.52 µM (active)
Cc1ccc(C(=O)c2c(NC(=O)c3ccccc3)sc(C)c2C)cc1	–	11.9 µM (active)
CCCCCC(O)(CCN1CCCCC1)c1ccccc1 (stereo unspecified)	-0.139% (inactive)	–
COc1ccc(N2C(=O)CNC2=S)cc1	0.339% (inactive)	–
CCCCn1nnnc1C(c1ccccc1)N1CCN(c2ccccc2OC)CC1 (stereo unspecified)	-14.9% (inactive)	–
CC(=O)/C(=N\Nc1ccc(Cl)cc1Cl)Sc1cccc2cccnc12	–	4.23 µM (active)
